In the library only some 11% were active in any assay of this set; here they are far more common.
Pf growth 96h: P. falciparum growth inhibition at 96 hour, primary screen for plastid delayed-death inhibitors; Potency, µM (top dose mostly 28.7 µM), usual class: inhibitors; P. falciparum luciferase reporter growth, 96 h; AID 504834; hit rate 6.9% among 320,000
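Plates of compound plus infected erythrocytes (2% hematocrit, 0.05% parasitemia final) incubate 96 hours, 37 C, 5% CO2. Detection reagent added; reduced luminescence from the parasites' luciferase reporter flags inhibition.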
AMA1-RON2 inh: AMA1-RON2 (P. falciparum) interaction inhibition; AlphaScreen AMA1-biotinylated RON2 peptide binding; Potency, µM (titrated, usually from 58.2 µM), most hits filed as inhibitors; hit rate 0.2% among 360,000; AID 720542; further: nearly all actives have a fitted effect of over 45% in size
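AMA1 (3D7) with his tag at 25 nM final met compounds first, then biotinylated RON2 peptide at 25 nM; detection used donor plus acceptor beads, 10 µg/mL apiece, read by AlphaScreen after 30 min at room temperature.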
Sm TGR block: S. mansoni TGR enzyme inhibition | Q962Y6 | purified TGR, DTNB reduction, TNB absorbance 405 nm | Potency, µM (series often up to 114 µM), usual class: inhibitors | hit rate 3% among 360,000 | AID 485364; further: nearly all actives have a fitted effect of over 60% in size
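First, TGR (20 nM dispensed) and NADPH were mixed with compound. Second, a 15 min room-temperature incubation followed. Third, further NADPH and then DTNB were added to start the reaction. Finally, TNB absorbance was monitored kinetically.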
Pf growth 48h: P. falciparum growth inhibition at 48 hours (one generation); hit rate 5.9% among 310,000; P. falciparum luciferase growth in erythrocytes, 48 h; Potency, µM (titrated, usually from 28.7 µM), most hits filed as inhibitors
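Parasite viability was followed by luminescence of a genomically integrated firefly luciferase. Cultures held 0.1% parasitemia at 2% hematocrit (final), incubated under 5% CO2 at 37 C.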
NS1 function inh: blocks influenza NS1 protein function; Potency, µM (series often up to 46.1 µM); hit rate 0.4% among 270,000; calls by dose curve; further: actives are rising curves; nearly all actives have a fitted effect of over 50% in size
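In this qHTS, NS1 from influenza A is expressed in budding yeast, where it slows growth. Cells are switched from glucose to 2% galactose medium (pH 6.0, -URA), treated with compound, and growth recovery is read at OD600.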
Each line names hits and unclear results; the compound was inactive in the other large screens; ! = not active in a repeat. Unless noted, the call rests on the fitted dose curve; in most records, active means well fitted curve in the direction sought with a large enough effect; inconclusive means small, poorly fitted or top-dose-only effect, or another doubt; inactive means no such curve, though single readings can be large; an effect the other way counts as inactive or inconclusive.

C=CCn1c(O)c(N=NC(=O)CNC(=O)/C=C/c2ccc(OC)cc2)c2ccccc21	AMA1-RON2 inh inconclusive
CCOc1ccccc1Nc1nnc(SCC(=O)Nc2nc(-c3ccc(OC)cc3)cs2)s1	Pf growth 96h inconclusive, Pf growth 48h inconclusive (no result: Sm TGR block)
CCOC(=O)c1c(C)nc2sc3c(=O)n(-c4ccc(C(C)=O)cc4)cnc3c2c1-c1ccc(Cl)cc1	Pf growth 96h 3.7µM (no result: Pf growth 48h)
CCOC(=O)/C(N=O)=C(\O)C1CCN(C(=O)OCC)CC1	Pf growth 96h 13µM (no result: Pf growth 48h)
CSc1c2c(nc3ncnn13)CCC2	Pf growth 96h 9.3µM, Pf growth 48h inconclusive
COc1cc(NC(=O)c2cc(C)on2)cc(C(=O)Nc2cccc(C(F)(F)F)c2)c1	Pf growth 96h inconclusive, Pf growth 48h inconclusive
COc1cc(NC(=O)CN2C(=O)CCc3cc(Br)ccc32)cc(OC)c1OC	none (no result: Pf growth 96h, AMA1-RON2 inh, Pf growth 48h, NS1 function inh)
O=S(=O)(Nc1cccc(-c2ccc(N3CCCCCC3)nn2)c1)c1ccc(F)cc1	none
COc1ccc(C(=O)N2CC(=O)Nc3ccc(C)cc3C2c2ccccc2)c(OC)c1 (centres undefined)	none (no result: Pf growth 96h, AMA1-RON2 inh, Pf growth 48h, NS1 function inh)
CCCCCCN(C(=O)CCCCCN1C(=O)NC(c2ccc(-c3ccccc3)cc2)C(C(=O)OCc2ccccc2)=C1C)C(C(=O)NCCCC)c1ccc(OCC(=O)OC)cc1 (centres undefined)	Pf growth 96h 4.7µM, Pf growth 48h inconclusive (no result: AMA1-RON2 inh)
Cc1ccccc1Nc1nnc(SCc2cc([N+](=O)[O-])cc3c2OCOC3)s1	Pf growth 96h 4.65µM (no result: Pf growth 48h)
CCOc1ccc(N2C(=O)Nc3ccc(Br)cc3C2(O)C(=O)NCCN(C)C)cc1 (centres undefined)	Pf growth 96h 1.9µM
Cc1nc2sc3c(c2c(=N)n1N)CCCC3	Pf growth 96h 10.4µM
COCCOc1cc(NC(=O)c2cccc(OC)c2)c(Cl)cc1Cl	Pf growth 96h inconclusive, Pf growth 48h 12µM (no result: NS1 function inh)
NS(=O)(=O)c1cccc(NC(=O)CN2CCN(S(=O)(=O)c3ccc4c(c3)OCCO4)CC2)c1	none (no result: Pf growth 96h, Sm TGR block, Pf growth 48h, NS1 function inh)
CCCCCCCNC(=O)C1(CC2CC(c3cccc(Br)c3)=NO2)CCN(C(=O)Cc2ccc(F)cc2)CC1 (centres undefined)	Pf growth 96h 10µM, Pf growth 48h 7.4µM (no result: NS1 function inh)
O=C(Cn1c(=O)n(-c2ccccc2)c(=O)c2c3c(sc21)CCCC3)Nc1ccccc1	none (no result: Pf growth 96h, AMA1-RON2 inh, Pf growth 48h, NS1 function inh)
FC(F)(F)c1cc(-c2ccco2)nc(NCc2cccnc2)n1	Pf growth 96h inconclusive, Sm TGR block 44.7µM, Pf growth 48h 11.7µM
Cc1ccc2c(CC(=O)N(Cc3ccc(N(C)C)cc3)Cc3ccco3)coc2c1C	none (no result: Pf growth 96h, AMA1-RON2 inh, Pf growth 48h, NS1 function inh)
CC(C)(C)c1ccc(C(=O)Nc2ccc(C=C(C#N)C#N)cc2)cc1	Sm TGR block 3.2µM
COc1ccc2nc(C)cc(Nc3ccc(C)cc3)c2c1	Pf growth 48h inconclusive
COc1cc(C2C(C#N)=C(N)Oc3n[nH]c(C)c32)ccc1OC(=O)c1ccccc1 (centres undefined)	Pf growth 96h 17µM
CCCn1nnc(NC(=O)c2ccc(OCC)c(Cl)c2)n1	Pf growth 48h 13µM
COc1ccc(CNC(=O)C(C)N2Cc3ccccc3C2=O)cc1 (centres undefined)	none (no result: Pf growth 96h, AMA1-RON2 inh, Pf growth 48h, NS1 function inh)
CCOC(=O)C1CCCN(S(=O)(=O)Cc2ccc(Cl)cc2)C1 (centres undefined)	Pf growth 96h inconclusive
CCC(=O)Nc1nnc(S(=O)(=O)N(C)Cc2ccco2)s1	Pf growth 96h inconclusive, Sm TGR block 35µM
CC(C)Cn1c(SCC(=O)N2CC(=O)Nc3ccccc32)nc2ccccc21	Pf growth 96h inconclusive, Pf growth 48h inconclusive
CC(C)(C)OC(=O)N1CCC(NC(=O)c2nc[nH]c2C(=O)NCc2ccccc2)CC1	Pf growth 96h inconclusive, Pf growth 48h inconclusive (no result: NS1 function inh)
COc1cccc(CN2CC(C(=O)NCCCc3ccncc3)CCC2=O)c1 (centres undefined)	Pf growth 96h 12µM
Brc1ccc(C=Nc2ccc(Nc3ccccc3)cc2)s1	Pf growth 96h 13µM, Sm TGR block inconclusive, Pf growth 48h inconclusive, NS1 function inh inconclusive
COC(=O)c1ccc2c(=O)n(Cc3ccc(C(=O)NCCCN4CCC(C)CC4)cc3)c(=S)[nH]c2c1	Pf growth 96h inconclusive, Sm TGR block inconclusive, Pf growth 48h inconclusive (no result: NS1 function inh)
COc1ccc(-c2sc3ccc(OC)cc3c2-c2ccc(OC)c(F)c2)cc1	Pf growth 48h inconclusive (no result: NS1 function inh)
Cc1ccc(/C=N\Nc2nc3ccc(Cl)cc3[nH]2)o1	Pf growth 96h 2.3µM, Pf growth 48h 2.6µM
COCCn1c(-c2ccc(Cl)cc2)nc2c(c(=O)c3ccccc3n2C)c1=O	Pf growth 96h 8.3µM, Pf growth 48h inconclusive (no result: AMA1-RON2 inh)
CCN(CC)c1ccc(Nc2nc(-c3cccnc3)cs2)cc1	Pf growth 96h inconclusive, AMA1-RON2 inh 28µM, Pf growth 48h inconclusive
COc1cccc(CNCc2ccccn2)c1OC	none
Cc1ccc(S(=O)(=O)O/N=C2\CCCc3ccccc32)cc1	none (no result: Pf growth 48h)
CS(=O)(=O)N(CC(=O)N1CCCCC1)Cc1ccccc1	Pf growth 48h inconclusive
Cc1nnc2sc(SCC(=O)Nc3nccs3)nn2c1=O	Pf growth 96h 1.65µM, Sm TGR block inconclusive, Pf growth 48h inconclusive, NS1 function inh inconclusive
COc1ccc(C(=O)Nc2cc(OC)c(Cl)cc2OC)cc1	Pf growth 96h 5.2µM (no result: NS1 function inh)
CCOc1ccc2c(c1)c(=O)c(C(=O)c1ccccc1)cn2Cc1ccccc1	none (no result: Pf growth 96h, AMA1-RON2 inh, Pf growth 48h, NS1 function inh)
CCc1ccc(N(CC(=O)N2CCCC2)S(C)(=O)=O)cc1	none (no result: Pf growth 96h, Sm TGR block, Pf growth 48h, NS1 function inh)
COc1ccc(OC)c(Nc2ncnc3sccc23)c1	none
Cc1cc(SCC(=O)NN)c2cc(Br)ccc2n1	Pf growth 96h inconclusive, Pf growth 48h 15µM
S=C=Nc1cccc(C2(N3CCCCC3)CCCCC2)c1	Pf growth 96h 1.7µM, Sm TGR block inconclusive, Pf growth 48h 2.6µM (no result: NS1 function inh)
Cc1cc(Oc2ccc(=O)n(C)n2)nc(SCC(N)=O)n1	none
CCN(CC(=O)Nc1ccc(NC(C)=O)cc1)CC(=O)Nc1cc(C)on1	none (no result: NS1 function inh)
Cc1ccc(-c2ccc(CCC(=O)O)n2Cc2ccco2)cc1	Pf growth 96h inconclusive, Sm TGR block 35µM (no result: Pf growth 48h)
CCOC(=O)c1ccc(N2CCCCC2)c(NS(=O)(=O)c2cccc(C(F)(F)F)c2)c1	Pf growth 96h 9.3µM, Pf growth 48h 10µM, NS1 function inh inconclusive

Screening data deposited in PubChem by National Center for Advancing Translational Sciences (NCATS).
